# From PubChem BioAssay AID1159580 (chemical genetic matrix, 2015)
# Out of some 5,500 compounds screened, about 2,000 (36%) were called active. About 18% were inconclusive and are not listed. Some of the results follow. A number with no mark means an inactive call. No stated cut-off is given here; in the data, active means normalized growth mostly below about 0.91 (no sharp cut-off); inconclusive means no clear call, values can overlap the other calls; inactive means mostly above about 0.92.
# Test: chemical genetic growth profiling, strain panel (AID 1159580);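 further: tested at 20 µM; growth read once vehicle control cultures reached saturation at 30 °C; 1 = growth at the plate median or of vehicle wells; lower values mean less growth of the strain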
# Settings: S. cerevisiae deletion strains, growth OD
# [1] = locus YHR030C, strain SLT2, hits give low values
# [2] = locus YJL187C, strain SWE1, hits give low values
# [3] = locus YHR079C, strain IRE1, hits give low values
# [4] = locus YJL095W, strain BCK1, hits give low values
# [5] = locus YJR066W, strain TOR1, hits give low values
# [6] = locus YLR113W, strain HOG1, hits give low values
# [7] = locus YNL183C, strain NPR1, hits give low values
# [8] = locus YOR231W, strain MKK1, hits give low values
# [9] = locus YPL256C, strain CLN2, hits give low values
compound,measurement,setting,value
COC(=O)C1Cc2c([nH]c3ccccc23)C2(CCN(C)CC2)N1 (stereo unspecified),normalized growth,"locus YAL013W, strain DEP1, hits give low values",1.01
same,normalized growth,"locus YBR229C, strain ROT2, hits give low values",0.989
same,normalized growth,"locus YDL101C, strain DUN1, hits give low values",0.995
same,normalized growth,"locus YDL134C, strain PPH21, hits give low values",0.981
same,normalized growth,"locus YDR150W, strain NUM1, hits give low values",0.986
same,normalized growth,"locus YEL061C, strain CIN8, hits give low values",0.993
same,normalized growth,"locus YGR078C, strain PAC10, hits give low values",0.993
same,normalized growth,[1],0.985
same,normalized growth,"locus YHR087W, strain rtc3, hits give low values",0.998
same,normalized growth,[2],0.996
same,normalized growth,"locus YJR043C, strain POL32, hits give low values",1
same,normalized growth,"locus YJR075W, strain HOC1, hits give low values",0.998
same,normalized growth,"locus YLR039C, strain RIC1, hits give low values",0.975
same,normalized growth,"locus YLR058C, strain SHM2 (second series), hits give low values",1.01
same,normalized growth,"locus YLR085C, strain ARP6, hits give low values",1.01
same,normalized growth,"locus YLR262C, strain YPT6, hits give low values",0.981
same,normalized growth,"locus YML094W, strain GIM5, hits give low values",0.961
same,normalized growth,"locus YMR219W, strain ESC1, hits give low values",0.995
same,normalized growth,"locus YMR263W, strain SAP30, hits give low values",1.02
same,normalized growth,"locus YNL128W, strain TEP1, hits give low values",0.973
same,normalized growth,"locus YNL153C, strain GIM3, hits give low values",0.999
same,normalized growth,"locus YNL298W, strain CLA4 (second series), hits give low values",1.02
same,normalized growth,"locus YNL322C, strain KRE1, hits give low values",0.987
same,normalized growth,"locus YNR030W, strain Alg12, hits give low values",1.01
same,normalized growth,"locus YOL006C, strain TOP1, hits give low values",1
same,normalized growth,"locus YPL055C, strain LGE1, hits give low values",1.01
same,normalized growth,"locus YPL241C, strain CIN2, hits give low values",0.977
same,normalized growth,"locus YPR135W, strain CTF4, hits give low values",0.944
CCCNCCCCCC[N+](C)(C)C,normalized growth,[1],1.02
same,normalized growth,[3],0.975
same,normalized growth,[4],0.979
same,normalized growth,[5],0.927
same,normalized growth,[6],1.02
same,normalized growth,[7],0.932
same,normalized growth,[8],0.984
same,normalized growth,[9],0.989
Cc1cc(-n2c(=O)[nH]c(=O)n(C)c2=O)ccc1Oc1ccc(SC(F)(F)F)cc1,normalized growth,"locus YAL021C, strain ccr4, hits give low values",0.925
same,normalized growth,"locus YAL026C, strain drs2, hits give low values",0.602 (active)
same,normalized growth,"locus YAL030W, strain snc1, hits give low values",0.565 (active)
same,normalized growth,"locus YBL061C, strain skt5, hits give low values",0.688 (active)
same,normalized growth,"locus YBR009C, strain hhf1, hits give low values",0.552 (active)
same,normalized growth,"locus YBR023C, strain chs3, hits give low values",0.742 (active)
same,normalized growth,"locus YBR171W, strain sec66, hits give low values",0.802 (active)
same,normalized growth,"locus YBR231C, strain swc5, hits give low values",0.868 (active)
same,normalized growth,"locus YBR279W, strain paf1, hits give low values",0.935
same,normalized growth,"locus YCL011C, strain gbp2, hits give low values",0.548 (active)
same,normalized growth,"locus YCL016C, strain dcc1, hits give low values",0.905 (active)
same,normalized growth,"locus YCL061C, strain MRC1, hits give low values",0.792 (active)
same,normalized growth,"locus YCL069W, strain vba3, hits give low values",0.978
same,normalized growth,"locus YCR088W, strain abp1, hits give low values",0.793 (active)
same,normalized growth,"locus YDL005C, strain med2, hits give low values",0.583 (active)
same,normalized growth,"locus YDL040C, strain nat1, hits give low values",0.863 (active)
same,normalized growth,"locus YDR001C, strain nth1, hits give low values",0.845 (active)
same,normalized growth,"locus YDR069C, strain doa4, hits give low values",0.941
same,normalized growth,"locus YDR137W, strain rgp1, hits give low values",0.405 (active)
same,normalized growth,"locus YDR159W, strain sac3, hits give low values",0.532 (active)
same,normalized growth,"locus YDR195W, strain ref2",0.418 (active)
same,normalized growth,"locus YDR297W, strain sur2, hits give low values",0.695 (active)
same,normalized growth,"locus YDR334W, strain swr1, hits give low values",0.855 (active)
same,normalized growth,"locus YDR335W, strain msn5, hits give low values",0.661 (active)
same,normalized growth,"locus YDR392W, strain spt3, hits give low values",0.141 (active)
same,normalized growth,"locus YEL003W, strain gim4, hits give low values",0.704 (active)
same,normalized growth,"locus YEL037C, strain rad23, hits give low values",0.933
same,normalized growth,"locus YEL061C, strain CIN8 (second series), hits give low values",0.647 (active)
same,normalized growth,"locus YER015W, strain faa2, hits give low values",0.994
same,normalized growth,"locus YER016W, strain bim1, hits give low values",0.935
same,normalized growth,"locus YER111C, strain swi4, hits give low values",0.75 (active)
same,normalized growth,"locus YER155C, strain BEM2 (second series), hits give low values",0.968
same,normalized growth,"locus YFR010W, strain ubp6, hits give low values",0.76 (active)
same,normalized growth,"locus YGL167C, strain pmr1, hits give low values",1.02
same,normalized growth,"locus YGL173C, strain kem1, hits give low values",0.895 (active)
same,normalized growth,"locus YGL227W, strain vid30, hits give low values",0.867 (active)
same,normalized growth,"locus YGL240W, strain doc1, hits give low values",0.629 (active)
same,normalized growth,"locus YGL253W, strain hxk2, hits give low values",0.701 (active)
same,normalized growth,"locus YHR013C, strain ard1, hits give low values",0.998
same,normalized growth,"locus YHR027C, strain rpn1, hits give low values",0.969
same,normalized growth,[1],0.811 (active)
same,normalized growth,[3],0.786 (active)
same,normalized growth,"locus YHR142W, strain chs7, hits give low values",0.318 (active)
same,normalized growth,"locus YJL092W, strain hpr5, hits give low values",0.844 (active)
same,normalized growth,"locus YJL095W, strain BCK1 (second series), hits give low values",0.754 (active)
same,normalized growth,[4],0.724 (active)
same,normalized growth,"locus YJL115W, strain asf1, hits give low values",0.926
same,normalized growth,"locus YJL129C, strain trk1, hits give low values",0.882
same,normalized growth,"locus YJL154C, strain vps35, hits give low values",0.644 (active)
same,normalized growth,"locus YJL164C, strain tpk1, hits give low values",0.346 (active)
same,normalized growth,"locus YJL166W, strain qcr8, hits give low values",0.383 (active)
same,normalized growth,[2],0.546 (active)
same,normalized growth,[5],0.75 (active)
same,normalized growth,"locus YKL160W, strain elf1, hits give low values",0.69 (active)
same,normalized growth,"locus YKR026C, strain gcn3, hits give low values",0.707 (active)
same,normalized growth,"locus YKR091W, strain srl3, hits give low values",0.908 (active)
same,normalized growth,"locus YLL001W, strain dnm1, hits give low values",0.844 (active)
same,normalized growth,"locus YLL026W, hits give low values",0.169 (active)
same,normalized growth,"locus YLL041C, strain sdh2, hits give low values",0.775 (active)
same,normalized growth,"locus YLR027C, strain aat2, hits give low values",0.589 (active)
same,normalized growth,[6],0.764 (active)
same,normalized growth,"locus YLR221C, strain rsa3, hits give low values",0.436 (active)
same,normalized growth,"locus YLR258W, strain gsy2, hits give low values",0.705 (active)
same,normalized growth,"locus YLR262C, strain YPT6 (second series), hits give low values",0.367 (active)
same,normalized growth,"locus YLR320W, strain mms22, hits give low values",0.823 (active)
same,normalized growth,"locus YLR342W, strain FKS1, hits give low values",0.864 (active)
same,normalized growth,"locus YLR357W, strain rsc2, hits give low values",0.581 (active)
same,normalized growth,"locus YLR370C, strain arc18, hits give low values",0.886 (active)
same,normalized growth,"locus YLR384C, strain iki3, hits give low values",1.03
same,normalized growth,"locus YML120C, strain ndi1, hits give low values",0.844 (active)
same,normalized growth,"locus YMR058W, strain fet3, hits give low values",0.705 (active)
same,normalized growth,"locus YMR125W, strain sto1, hits give low values",0.709 (active)
same,normalized growth,"locus YMR129W, hits give low values",1.02
same,normalized growth,"locus YMR205C, strain PFK2, hits give low values",0.705 (active)
same,normalized growth,"locus YMR231W, strain pep5, hits give low values",0.703 (active)
same,normalized growth,"locus YNL071W, strain lat1, hits give low values",0.422 (active)
same,normalized growth,[7],0.81 (active)
same,normalized growth,"locus YNL209W, strain ssb2, hits give low values",0.915 (active)
same,normalized growth,"locus YNL248C, strain rpa49, hits give low values",0.635 (active)
same,normalized growth,"locus YNL322C, strain KRE1 (second series), hits give low values",1.03
same,normalized growth,"locus YNR049C, strain mso1, hits give low values",0.98
same,normalized growth,"locus YOR001W, strain rrp6, hits give low values",0.888 (active)
same,normalized growth,"locus YOR070C, strain gyp1, hits give low values",0.754 (active)
same,normalized growth,"locus YOR080W, strain dia2, hits give low values",1.02
same,normalized growth,"locus YOR083W, strain WHI5, hits give low values",0.758 (active)
same,normalized growth,"locus YOR106W, strain vam3, hits give low values",0.424 (active)
same,normalized growth,[8],0.804 (active)
same,normalized growth,"locus YOR265W, strain rbl2, hits give low values",0.893 (active)
same,normalized growth,"locus YOR270C, strain vph1, hits give low values",0.344 (active)
same,normalized growth,"locus YOR290C, strain snf2, hits give low values",0.763 (active)
same,normalized growth,"locus YPL051W, strain arl3, hits give low values",0.636 (active)
same,normalized growth,"locus YPL078C, strain atp4, hits give low values",0.547 (active)
same,normalized growth,"locus YPL106C, strain sse1, hits give low values",0.469 (active)
same,normalized growth,"locus YPL240C, strain hsp82, hits give low values",0.954
same,normalized growth,[9],0.764 (active)
